Assay results as given in PubChem BioAssay (NCI).
The panel holds about 83,000 compounds, 20% with a hit somewhere; the sample as a whole holds those more often.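 The test compound was applied at a single concentration to cells in 96-well plates for 48 hours, and percent growth was recorded.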 Values without a mark were called inactive. Activity calls are given as the source filed them. The calls were made as follows: active = growth percent below 10; inactive = the rest.

Legend:
Assay in all cases: NCI-60 one-dose screen, 48 h (100 = growth as untreated, 0 = no growth, -100 = all killed)
Settings in all cases: 10 µM unless noted
NCI-H23 lung = test system: NCI-H23 lung
NCI-H226 lung = test system: NCI-H226 lung
NCI-H322M lung = test system: NCI-H322M lung
HOP-62 NSCLC = test system: HOP-62 NSCLC
NCI-H460 lung = test system: NCI-H460 lung
HOP-92 NSCLC = test system: HOP-92 NSCLC
NCI-H522 lung = test system: NCI-H522 lung
A549/ATCC NSCLC = test system: A549/ATCC NSCLC
786-0 renal = test system: 786-0 renal
COLO 205 colon = test system: COLO 205 colon

SMILES | growth (NCI-H23 lung) | growth (NCI-H226 lung) | growth (NCI-H322M lung) | growth (HOP-62 NSCLC) | growth (NCI-H460 lung) | growth (HOP-92 NSCLC) | growth (NCI-H522 lung) | growth (A549/ATCC NSCLC) | growth (786-0 renal) | growth (COLO 205 colon)
C(=C(\C1=NCCN1)n1cnc2ccccc21)/c1ccc2ccccc2c1 | 65.4% | 62.6% | 73.2% | 79.4% | 86.5% | -2.7% (active) | 14.7% | 86% | 74.6% | 77.1%
C#CCOc1ccc(/C=N/Nc2nc(-c3cc4cc(Br)cc(Br)c4oc3=O)cs2)cc1 | 94.6% | 93.8% | 103% | 105% | 101% | 89.3% | 95% | 97% | 99.7% | 100%
O=[N+]([O-])c1ccc(-c2nnc(SCc3ccc(O)c4ncccc34)o2)cc1 | 21.5% | 36.2% | 40.7% | 21.5% | 8.58% (active) | -13.4% (active) | 17.2% | 25.8% | 33% | 49.9%
COc1ccccc1N1CCN(C2=NN=C(c3cccc(Cl)c3)c3ccccc3C2)CC1 | 31.6% | 57.5% | 37% | 34.3% | 1.95% (active) | 46.8% | -27.1% (active) | 17.2% | 27% | -38.7% (active)
CN(C)C(=O)C1=NC(CO)C(=O)N(c2ccc(Cl)cc2)N1 (stereo not given) | 104% | 105% | 98.6% | 98.9% | 104% | 91.4% | 97.1% | 99% | 93.9% | 105%
C#CCOc1ccc(C(Nc2cc(Cl)ccc2Cl)c2nnnn2C2CCCCC2)cc1 (stereo not given) | 88.6% | 85.3% | 87.4% | 86.4% | 88.3% | 72.7% | 69.9% | 80.5% | 90% | 107%
IP(CCCSc1n(Cc2ccc3ccccc3c2)c(-c2ccccc2)c(-c2ccccc2)[n+]1Cc1ccc2ccccc2c1)(c1ccccc1)(c1ccccc1)c1ccccc1 | 26.3% | 78.8% | 63.5% | 31.2% | 22.8% | -1.48% (active) | 8.1% (active) | 26.7% | 87.2% | -9.45% (active)
CC[C@@](C)(NC(=O)C(C)(C)NC(=O)[C@@H](NC(=O)[C@@H]1CCCN1C(=O)C(C)(C)NC(=O)[C@H](CC(C)C)NC(=O)CNC(=O)C(C)(C)NC(=O)[C@@H](NC(=O)C(C)(C)NC(=O)[C@H](CCC(N)=O)NC(=O)[C@H](C)NC(=O)C(C)(C)NC(=O)[C@H](C)NC(=O)C(C)(C)NC(=O)[C@@H]1CCCN1C(=O)C(C)(C)NC(C)=O)C(C)C)C(C)C)C(=O)N[C@@H](CCC(N)=O)C(=O)N[C@@H](CCC(N)=O)C(=O)N[C@H](CO)Cc1ccccc1 | 14.9% [4.25 µM] | 61.3% [4.25 µM] | 58.4% [4.25 µM] | 51.9% [4.25 µM] | 39.4% [4.25 µM] | -13.3% [4.25 µM] (active) | -1.04% [4.25 µM] (active) | 50.1% [4.25 µM] | 77.2% [4.25 µM] | -12.5% [4.25 µM] (active)
CN(C)C(=O)c1ccccc1-n1cnc2ccccc2c1=O | 99.3% | 102% | 98.5% | 112% | 101% | 117% | 101% | 99.2% | 101% | 109%
COc1cccc(/C=C/C(=O)c2ccc(NC(=O)COc3cccc4cccnc34)cc2)c1 | 99.3% | 93.9% | 95.5% | 112% | 101% | 107% | 90.2% | 95.2% | 96.8% | 105%
O=C(CSc1nnc(-c2ccc(Cl)cc2)n1-c1ccccc1)Nc1ccc(F)cc1 | 82.3% | 96.1% | 80.3% | 75.2% | 40.8% | 99.2% | 71.8% | 57.3% | 68.1% | 96.6%
O=C(Nc1cc(Cl)cc(Cl)c1)Nc1ccc2oc(=O)ccc2c1 | -6.33% (active) | 32.7% | 21.9% | 40.5% | 1.17% (active) | -26.6% (active) | 6.05% (active) | 16.2% | 23.9% | -10.9% (active)
Fc1ccccc1/C=C(/C1=NCCN1)n1cnc2ccccc21 | 96% | 83.2% | 90% | 106% | 104% | 73.7% | 94.3% | 107% | 99% | 123%
